# Experimental data as given in article PMC8384837, “Expanding the binding specificity for RNA recognition by a PUF domain”.
# Assays:
# Assay in all cases: yeast three-hybrid, YBZ-1, SC-Leu-His + 0.5 mM 3-AT, 4 days
# Settings in all cases: tags: N-Gal4 AD-HA kept; label: inside an RPR1-promoter hybrid RNA with tandem MS2 sites; ssRNA
# PUM1 PUF domain R4-GNV = PUM1 PUF domain R4-GNV (Homo sapiens, UniProt Q14671 828-1176, N971G;H972N;Q975V)
# In short: (§1)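 The interaction score is the logarithmic change in variant frequency from input to selection. It uses log2, with a pseudocount of 1 for absent variants, and frequencies came from PCR-amplified, Illumina-sequenced repeat regions. The libraries were Pumilio-1 PUF domains randomized at the three base-contacting residues per repeat, co-expressed with matching RNA elements in strain YBZ-1 (LexA–MS2 coat fusion, HIS3 reporter). Plating lasted four days on SC-Leu (input) or SC-Leu-His + 0.5 mM 3-AT (selection).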
# PUM1 PUF domain R4-CMV = PUM1 PUF domain R4-CMV (Homo sapiens, UniProt Q14671 828-1176, N971C;H972M;Q975V)
# Chain of PUM1 PUF domain R4-CMV (Q14671 828-1176 N971C/H972M/Q975V): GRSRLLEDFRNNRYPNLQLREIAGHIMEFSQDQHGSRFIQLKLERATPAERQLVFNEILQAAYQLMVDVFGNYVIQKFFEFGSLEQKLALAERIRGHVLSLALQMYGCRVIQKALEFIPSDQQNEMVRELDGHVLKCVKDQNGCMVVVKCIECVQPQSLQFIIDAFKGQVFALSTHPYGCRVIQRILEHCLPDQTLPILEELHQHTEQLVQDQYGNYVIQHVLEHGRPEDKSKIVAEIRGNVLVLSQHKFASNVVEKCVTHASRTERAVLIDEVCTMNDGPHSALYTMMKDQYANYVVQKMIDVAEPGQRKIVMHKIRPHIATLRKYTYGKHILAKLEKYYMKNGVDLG
# In short: as §1
# PUM1 PUF domain R4-QGG = PUM1 PUF domain R4-QGG (Homo sapiens, UniProt Q14671 828-1176, N971Q;H972G;Q975G)
# Chain of PUM1 PUF domain R4-QGG (Q14671 828-1176 N971Q/H972G/Q975G): as the sequence (Q14671 828-1176 N971C/H972M/Q975V) above, with C144Q, M145G, V148G counted along it
# In short: as §1
# PUM1 PUF domain R1-RRS = PUM1 PUF domain R1-RRS (Homo sapiens, UniProt Q14671 828-1176, S863R;Q867S)
# Chain of PUM1 PUF domain R1-RRS (Q14671 828-1176 S863R/Q867S): as the sequence (Q14671 828-1176 N971C/H972M/Q975V) above, with S36R, Q40S, C144N, M145H, V148Q counted along it
# In short: as §1
# PUM1 PUF domain R3-FRW = PUM1 PUF domain R3-FRW (Homo sapiens, UniProt Q14671 828-1176, C935F;Q939W)
# Chain of PUM1 PUF domain R3-FRW (Q14671 828-1176 C935F/Q939W): as the sequence (Q14671 828-1176 N971C/H972M/Q975V) above, with C108F, Q112W, C144N, M145H, V148Q counted along it
# In short: as §1
# PUM1 PUF domain R5-GFM = PUM1 PUF domain R5-GFM (Homo sapiens, UniProt Q14671 828-1176, C1007G;R1008F;Q1011M)
# Chain of PUM1 PUF domain R5-GFM (Q14671 828-1176 C1007G/R1008F/Q1011M): as the sequence (Q14671 828-1176 N971C/H972M/Q975V) above, with C144N, M145H, V148Q, C180G, R181F, Q184M counted along it
# In short: as §1
# PUM1 PUF domain R1-KSL = PUM1 PUF domain R1-KSL (Homo sapiens, UniProt Q14671 828-1176, S863K;R864S;Q867L)
# Chain of PUM1 PUF domain R1-KSL (Q14671 828-1176 S863K/R864S/Q867L): as the sequence (Q14671 828-1176 N971C/H972M/Q975V) above, with S36K, R37S, Q40L, C144N, M145H, V148Q counted along it
# In short: as §1
# PUM1 PUF domain R3-QPS = PUM1 PUF domain R3-QPS (Homo sapiens, UniProt Q14671 828-1176, C935Q;R936P;Q939S)
# Chain of PUM1 PUF domain R3-QPS (Q14671 828-1176 C935Q/R936P/Q939S): as the sequence (Q14671 828-1176 N971C/H972M/Q975V) above, with C108Q, R109P, Q112S, C144N, M145H, V148Q counted along it
# In short: as §1
# PUM1 PUF domain R8-RRN = PUM1 PUF domain R8-RRN (Homo sapiens, UniProt Q14671 828-1176, N1122R;Y1123R;Q1126N)
# Chain of PUM1 PUF domain R8-RRN (Q14671 828-1176 N1122R/Y1123R/Q1126N): as the sequence (Q14671 828-1176 N971C/H972M/Q975V) above, with C144N, M145H, V148Q, N295R, Y296R, Q299N counted along it
# In short: as §1
# PUM1 PUF domain R5-VHL = PUM1 PUF domain R5-VHL (Homo sapiens, UniProt Q14671 828-1176, C1007V;R1008H;Q1011L)
# Chain of PUM1 PUF domain R5-VHL (Q14671 828-1176 C1007V/R1008H/Q1011L): as the sequence (Q14671 828-1176 N971C/H972M/Q975V) above, with C144N, M145H, V148Q, C180V, R181H, Q184L counted along it
# In short: as §1
# Chain of PUM1 PUF domain R4-GNV (Q14671 828-1176 N971G/H972N/Q975V): as the sequence (Q14671 828-1176 N971C/H972M/Q975V) above, with C144G, M145N counted along it
sequence,measurement,setting,value
GGCUAGAACUAGUGGAUCCCCCGGCGCCCGGCGGCUCGAGCCCGGGUAAGUGUAUAUAGUCUGCAUGCCGCCGGGCGCCAUGCCUGCAGGUCGACUCUAGAAAACAUG,binding signal,PUM1 PUF domain R4-GNV,2.92 log2 enrichment (interaction score)
same,binding signal,PUM1 PUF domain R4-CMV,3.68 log2 enrichment (interaction score)
same,binding signal,PUM1 PUF domain R4-QGG,2.98 log2 enrichment (interaction score)
GGCUAGAACUAGUGGAUCCCCCGGCGCCCGGCGGCUCGAGCCCGGGUAAGUGUAAAUGGUCUGCAUGCCGCCGGGCGCCAUGCCUGCAGGUCGACUCUAGAAAACAUG,binding signal,PUM1 PUF domain R1-RRS,2.51 log2 enrichment (interaction score)
GGCUAGAACUAGUGGAUCCCCCGGCGCCCGGCGGCUCGAGCCCGGGUAAGUGUAAGUAGUCUGCAUGCCGCCGGGCGCCAUGCCUGCAGGUCGACUCUAGAAAACAUG,binding signal,PUM1 PUF domain R3-FRW,4.16 log2 enrichment (interaction score)
GGCUAGAACUAGUGGAUCCCCCGGCGCCCGGCGGCUCGAGCCCGGGUAAGUGUAAAUUGUCUGCAUGCCGCCGGGCGCCAUGCCUGCAGGUCGACUCUAGAAAACAUG,binding signal,PUM1 PUF domain R1-RRS,3.16 log2 enrichment (interaction score)
GGCUAGAACUAGUGGAUCCCCCGGCGCCCGGCGGCUCGAGCCCGGGUAAGUGUGAAUAGUCUGCAUGCCGCCGGGCGCCAUGCCUGCAGGUCGACUCUAGAAAACAUG,binding signal,PUM1 PUF domain R5-GFM,2.5 log2 enrichment (interaction score)
GGCUAGAACUAGUGGAUCCCCCGGCGCCCGGCGGCUCGAGCCCGGGUAAGUGUAAAUCGUCUGCAUGCCGCCGGGCGCCAUGCCUGCAGGUCGACUCUAGAAAACAUG,binding signal,PUM1 PUF domain R1-RRS,5.02 log2 enrichment (interaction score)
same,binding signal,PUM1 PUF domain R1-KSL,2.8 log2 enrichment (interaction score)
GGCUAGAACUAGUGGAUCCCCCGGCGCCCGGCGGCUCGAGCCCGGGUAAGUGUACAUAGUCUGCAUGCCGCCGGGCGCCAUGCCUGCAGGUCGACUCUAGAAAACAUG,binding signal,PUM1 PUF domain R4-GNV,1.41 log2 enrichment (interaction score)
same,binding signal,PUM1 PUF domain R4-CMV,1.08 log2 enrichment (interaction score)
same,binding signal,PUM1 PUF domain R4-QGG,1.65 log2 enrichment (interaction score)
GGCUAGAACUAGUGGAUCCCCCGGCGCCCGGCGGCUCGAGCCCGGGUAAGUGUAAUUAGUCUGCAUGCCGCCGGGCGCCAUGCCUGCAGGUCGACUCUAGAAAACAUG,binding signal,PUM1 PUF domain R3-QPS,3.41 log2 enrichment (interaction score)
GGCUAGAACUAGUGGAUCCCCCGGCGCCCGGCGGCUCGAGCCCGGGUAAGUGUAAAUAGUCUGCAUGCCGCCGGGCGCCAUGCCUGCAGGUCGACUCUAGAAAACAUG,binding signal,PUM1 PUF domain R8-RRN,2.81 log2 enrichment (interaction score)
same,binding signal,PUM1 PUF domain R4-CMV,2.52 log2 enrichment (interaction score)
same,binding signal,PUM1 PUF domain R5-VHL,2.67 log2 enrichment (interaction score)
same,binding signal,PUM1 PUF domain R5-GFM,2.5 log2 enrichment (interaction score)
